Laboratory results: PubChem BioAssay (NCI)
This is part of a sample that, as a whole, favours compounds with a hit. Of some 83,000 tested, about 20% had one in any assay.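 Cells were grown in 96-well plates and exposed to the test compound at a single concentration for 48 hours; results are reported as percent growth, with values below 10 considered active.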 Values without a mark were called inactive. The source made the active and inactive calls.

Tests used:
Test in all cases: NCI-60 one-dose screen, 48 h (100 = growth as untreated, 0 = no growth, -100 = all killed)
Details in all cases: 10 µM unless noted
NCI-H23 lung = system: NCI-H23 lung
NCI-H226 lung = system: NCI-H226 lung
NCI-H322M lung = system: NCI-H322M lung
HOP-62 NSCLC = system: HOP-62 NSCLC
NCI-H460 lung = system: NCI-H460 lung
HOP-92 NSCLC = system: HOP-92 NSCLC
NCI-H522 lung = system: NCI-H522 lung
A549/ATCC NSCLC = system: A549/ATCC NSCLC
786-0 renal = system: 786-0 renal
COLO 205 colon = system: COLO 205 colon
DU-145 prostate = system: DU-145 prostate
K-562 leukemia = system: K-562 leukemia
MALME-3M melanoma = system: MALME-3M melanoma
MDA-MB-231 breast = system: MDA-MB-231 breast
RXF 393 renal = system: RXF 393 renal
SF-268 CNS = system: SF-268 CNS
SF-295 CNS = system: SF-295 CNS
SF-539 CNS = system: SF-539 CNS
UACC-257 melanoma = system: UACC-257 melanoma
M14 melanoma = system: M14 melanoma

Row | SMILES | growth (NCI-H23 lung) | growth (NCI-H226 lung) | growth (NCI-H322M lung) | growth (HOP-62 NSCLC) | growth (NCI-H460 lung) | growth (HOP-92 NSCLC) | growth (NCI-H522 lung) | growth (A549/ATCC NSCLC) | growth (786-0 renal) | growth (COLO 205 colon) | growth (DU-145 prostate) | growth (K-562 leukemia) | growth (MALME-3M melanoma) | growth (MDA-MB-231 breast) | growth (RXF 393 renal) | growth (SF-268 CNS) | growth (SF-295 CNS) | growth (SF-539 CNS) | growth (UACC-257 melanoma) | growth (M14 melanoma)
1 | O=C(N/N=C/c1ccc(Br)o1)c1[nH]c2ccc(Br)cc2c1-c1ccccc1 | -37% (active) | -42.6% (active) | 15% | -28.6% (active) | -63% (active) | -4.09% (active) | -61.5% (active) | -4.05% (active) | -52.7% (active) | -13.5% (active) | -44.6% (active) | 7.92% (active) | 0.448% (active) | -73.4% (active) | -43.2% (active) | -12.2% (active) | -25.8% (active) | -99.5% (active) | 26.2% | 6.88% (active)
2 | Cn1cc(Nc2ncnc(-c3ccc(N4CCCC4)c(C#N)c3)n2)cn1 | 86% | 60.6% | 50.5% | 90.3% | 50.1% | 97.6% | 8.98% (active) | 83.7% | 59.8% | 72% | 66.5% | 29.8% | 74.8% | 63.6% | 50.8% | 71.9% | 93.2% | 65.2% | 94% | 53.5%
3 | Clc1ccc2c(NCCNC34CC5CC(CC(C5)C3)C4)ccnc2c1 | -73.2% (active) | -24.4% (active) | -61.7% (active) | -76.7% (active) | -63.1% (active) | -64.7% (active) | -76.7% (active) | -33% (active) | -79.8% (active) | -58.1% (active) | -42.7% (active) | 2.05% (active) | -80.4% (active) | -72.1% (active) | -86.4% (active) | -62.2% (active) | -90.9% (active) | -89.7% (active) | -66.3% (active) | -83.5% (active)
4 | COc1ccc(-c2nnc3c(/C=C/c4ccc(Br)cc4)nc4ccccc4n23)cc1 | 29.9% | 96.7% | 96.5% | 104% | 67.6% | 35.6% | -79.9% (active) | 75.8% | -41.8% (active) | -53% (active) | 53.6% | 10.6% | -39.4% (active) | 81.9% | -2.19% (active) | 87.4% | 87.4% | 23.8% | 70.9% | -19.8% (active)
5 | COc1ccc(C(=O)C[n+]2cccc3c4ccccc4ccc32)cc1 | 28.4% | 59.1% | 68.8% | 44.2% | 19.4% | 12.5% | 28.8% | 38.2% | 66.9% | 26.5% | 56.3% | 16.4% | 34.3% | 40.4% | 55.8% | 38% | 29.8% | 53.1% | 15.4% | 38.5%
6 | O=C1c2cccc3c(N4CCN(Cc5ccccc5)CC4)ccc(c23)C(=O)N1c1cccc(-c2nn(-c3ccccc3)cc2-c2nc3ccccc3s2)c1 | 96% | 82% | 101% | 123% | 110% | 105% | 104% | 113% | 101% | 119% | 119% | 97.4% | 98.5% | 105% | 99.8% | 108% | 107% | 97% | 124% | 97.8%
7 | C=CCSc1nnc(-c2ccc(-c3nc4ccccc4[nH]3)cc2)o1 | 89.9% | 95.5% | 97.7% | 84.2% | 87.1% | 79.1% | 70.4% | 73.5% | 77.6% | 82.6% | 77.1% | 46% | 77.4% | 92.2% | 71.3% | 87.4% | 76.2% | 82.2% | 88.2% | 73.5%
8 | Cn1cc(-c2cc(N)n3nc(-c4c[nH]c5ccccc45)cc3n2)c2cc(Br)ccc21 | -75.2% (active) | -11.9% (active) | -37.2% (active) | -76.9% (active) | -59% (active) | -74.5% (active) | -74.7% (active) | -50% (active) | -73.7% (active) | -90.1% (active) | -70% (active) | 7.7% (active) | -76.9% (active) | -89.3% (active) | -80.6% (active) | -39.8% (active) | -93.6% (active) | -93.7% (active) | -79.8% (active) | -65.7% (active)
9 | Cc1[nH]nc2ccc3nc(-c4cnn(CCO)c4)c4c(c3c12)CCCC4 | 52.7% | 28.6% | 53.8% | 65.6% | 26.6% | 35.9% | 18.9% | 49.3% | 38.7% | 47.5% | 37.9% | 38.5% | 41% | 40% | -6.62% (active) | 58.1% | 43.4% | 33.7% | 83.1% | 27.4%
10 | Clc1ccc(CNc2nc(SCCN3CCOCC3)nc3c2cnn3CC(Cl)c2ccc(Br)cc2)cc1 (stereo not given) | 49.4% | 62.6% | 83.8% | 58.6% | 25.1% | 48% | 48.5% | 23.4% | 39.6% | 5.78% (active) | 57.1% | 7.71% (active) | 1.86% (active) | 44.1% | 51.1% | 49.3% | 14.3% | 27.4% | 33.2% | 37.2%
11 | C/C(=N/O)c1ccc(NC(=O)CSc2nnc(-c3ccc(-c4nc5ccc(Cl)cc5[nH]4)cc3)o2)cc1 | -59.5% (active) | -39% (active) | 3.18% (active) | -82% (active) | -100% (active) | -53.4% (active) | -48.6% (active) | -13.3% (active) | -66.1% (active) | 50.3% | -13.6% (active) | 14.9% | -80.8% (active) | -96.5% (active) | -71.5% (active) | 17.6% | -16.4% (active) | -100% (active) | -36.9% (active) | -62.7% (active)
12 | COc1cc(NC(=O)CSc2nnc(-c3ccc(-c4nc5ccc(Cl)cc5[nH]4)cc3)o2)cc(OC)c1OC | 52.2% | 57.3% | 95.2% | 65.9% | 29% | 91.5% | 35% | 70.5% | 56.7% | 74.2% | 96% | 29.5% | 18.1% | 60.2% | 25.8% | 52.9% | 65% | 24.1% | 67.2% | 33.5%
13 | COc1ccc(NC(=O)Nc2nc3ccc([N+](=O)[O-])cc3s2)cc1 | -2.33% (active) | 6.28% (active) | 13.1% | 25.4% | 3.86% (active) | -5.8% (active) | 1.25% (active) | 30.2% | 35.3% | 67.9% | 24.8% | 9.59% (active) | -1.52% (active) | 46.1% | -0.305% (active) | 38.6% | 35.6% | 7.77% (active) | 16% | 57.6%
14 | COc1ccc(/C=C/c2nc3ccccc3c(=O)n2CC(=O)Nc2ccccc2)cc1 | 42.6% | -26.4% (active) | 46.8% | 2.16% (active) | 37% | -0.34% (active) | 89.2% | 27.5% | -42.6% (active) | 71% | 78% | 84.5% | 61.1% | -19.5% (active) | -54.7% (active) | 54.5% | 12.5% | 32.4% | 93.5% | 46.4%
15 | CC1=NN(C2=NC(=O)C(CC(=O)Nc3ccccc3C(F)(F)F)S2)C(c2ccc(N(C)C)cc2)C1 (stereo not given) | 72.6% | 53.1% | 76.1% | 78.3% | 39.6% | 7.13% (active) | 33.1% | 38.2% | 61.4% | 63.5% | 63.6% | 28.3% | 61.8% | 66% | 11.6% | 47.4% | 41.3% | 40.2% | 58.1% | 47.7%
